# Experiments:
# Settings in all cases: concentration: 1 μM,replicates: in singlicate; n = 1
# AAK1 = test system: AAK1
# ABL1-nonphosphorylated = test system: ABL1-nonphosphorylated
# ABL1-phosphorylated = test system: ABL1-phosphorylated
# ABL2 = test system: ABL2
# ACVR1B = test system: ACVR1B
# ACVR1 = test system: ACVR1
# ACVR2A = test system: ACVR2A
# ACVR2B = test system: ACVR2B
# ACVRL1 = test system: ACVRL1
# ADCK3 = test system: T1, ADCK3
# T1 construct: gene CABC1
# ADCK4 = test system: ADCK4
# AKT1 = test system: AKT1
# AKT2 = test system: AKT2
# AKT3 = test system: AKT3
# ALK = test system: ALK
# AMPK-alpha1 = test system: T2, AMPK-alpha1
# T2 construct: gene PRKAA1
# AMPK-alpha2 = test system: T3, AMPK-alpha2
# T3 construct: gene PRKAA2
# ANKK1 = test system: ANKK1
# ARK5 = test system: T4, ARK5
# T4 construct: gene NUAK1
# ASK1 = test system: T5, ASK1
# T5 construct: gene MAP3K5
# 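Further: KINOMEscan kinase panel screen.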
Compound,%Inh (AAK1) [%],%Inh (ABL1-nonphosphorylated) [%],%Inh (ABL1-phosphorylated) [%],%Inh (ABL2) [%],%Inh (ACVR1B) [%],%Inh (ACVR1) [%],%Inh (ACVR2A) [%],%Inh (ACVR2B) [%],%Inh (ACVRL1) [%],%Inh (ADCK3) [%],%Inh (ADCK4) [%],%Inh (AKT1) [%],%Inh (AKT2) [%],%Inh (AKT3) [%],%Inh (ALK) [%],%Inh (AMPK-alpha1) [%],%Inh (AMPK-alpha2) [%],%Inh (ANKK1) [%],%Inh (ARK5) [%],%Inh (ASK1) [%]
FC(F)(F)c1cc(Br)cc(Nc2nccc(-c3cnn4ncccc34)n2)c1 [GW810578],32,0,0,0,6,15,13,2,25,10,27,6,6,20,0,24,16,27,40,0
Cn1cc(-c2cccc3c(N)c(C(N)=O)nnc23)cn1,36,24,0,9,28,63,27,29,3,15,11,0,0,15,10,47,49,19,0,1
Cn1ccc2ncnc(Oc3ccc(NC(=O)Nc4cccc(C(F)(F)F)c4)c(F)c3)c21,15,88,51,29,0,0,32,36,7,18,0,23,0,0,20,0,0,0,5,5
CC(=O)Nc1nc2cnc(Nc3cc(NC(=O)c4cccc(CC(C)(C)C#N)c4)ccc3C)nc2s1,23,99.7,50,61,0,0,11,0,0,3,0,12,5,0,42,3,7,0,7,7
Cc1ccn2nc(-c3ccc(F)cc3)c(-c3ccncc3)c2c1.Cl [GW457859],0,0,0,0,0,9,0,32,0,17,59,0,0,0,1,5,0,5,5,0
C[C@@H]1CCN(C(=O)N2CCCC2)C[C@@H]1N(C)c1ncnc2[nH]ccc12,31,51,9,0,1,0,3,0,0,7,0,0,3,0,0,66,77,0,16,0
O=C(Nc1n[nH]c2cc(-c3ccco3)ccc12)C1CC1 [SB-737447],100,37,28,0,5,0,9,0,0,8,7,0,0,0,7,3,0,27,0,0
CCn1c(-c2nonc2N)nc2cncc(Br)c21 [SB-738004],67,0,0,0,30,0,0,9,0,25,23,0,13,0,31,18,0,1,0,13
CN(c1ccc2c(c1)nc(NCc1ccc(F)cc1)n2C)c1ccnc(Nc2ccc(CS(C)(=O)=O)cc2)n1.Cl [GW813244],30,97.2,79,75,3,17,0,0,0,0,21,8,0,1,0,11,5,0,4,37
CC(=O)c1c(-c2ccncc2)[nH]c(-c2ccncc2)c1C [GW493036],14,0,0,7,0,7,0,17,0,4,46,0,1,28,31,13,0,3,3,17
O=C(NOCC1CC1)c1cc(Br)c(F)c(F)c1Nc1ccc(I)cc1Cl,0,52,0,0,0,0,2,0,0,7,0,0,0,0,0,4,0,0,12,0

# Reference: publication PMC5540273 (PLoS ONE, 2017)
